{
  "source": "PubChem BioAssay AID720706",
  "about": "(Broad Institute, 2013)",
  "note": "Among all 350,000 compounds or so, about 5,500 (1.6%) were called active.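 The calls were made as follows: active = significant combined selectivity score with lowered wild-type GFP, culture density cut under 30%, mutant RFP and density less affected; inactive = any of these conditions unmet.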 The list comes from a sample in which actives are over-represented; it also holds similar structures and randomly drawn compounds.",
  "data": [
    {"test": "reduced GFP signal of wild-type E. coli, primary screen, bacterial rRNA inhibitor project, GFP/RFP fluorescence, OD600, single point (AID 720706)", "conditions": "E. coli WT GFP vs humanized-ribosome RFP mutants, 24 h; GFP signal change (wild-type ribosome): stronger effect = lower value, DMSO median 0, no signal -100; OD600 change: measured here: OD600 growth, DMSO median 0, no signal -100; RFP signal change: measured here: RFP humanized mutant strains, DMSO median 0, no signal -100, concentration not given here", "units": {"OD600 change": "%", "RFP signal change": "%"}, "values": [
      {"smiles": "COc1ccc(C(=O)NC2CCN(C(=O)Nc3ccc(F)cc3)CC2)cc1", "GFP signal change (wild-type ribosome)": "3.88% (inactive)", "OD600 change": 11.7, "RFP signal change": -0.144},
      {"smiles": "COc1cc(Cl)ccc1OCc1cc(C(=O)N(C)CCc2c(C)n[nH]c2C)no1", "GFP signal change (wild-type ribosome)": "-23.6% (active)", "OD600 change": -18.4, "RFP signal change": 4.51},
      {"smiles": "CCC(=O)N1[C@@H](CO)[C@@H](c2ccccc2)C12CN(C(=O)c1cnccn1)C2", "GFP signal change (wild-type ribosome)": "-1.97% (inactive)", "OD600 change": -9.38, "RFP signal change": 1.42},
      {"smiles": "CCOC(=O)C(C)n1nc(-c2ccccc2)c2ccccc2c1=O", "note": "(stereo unspecified)", "GFP signal change (wild-type ribosome)": "2% (inactive)", "OD600 change": 4.27, "RFP signal change": -0.337},
      {"smiles": "O=C(C[C@H]1C[C@H]2c3cc(NC(=O)C4CCOCC4)ccc3O[C@H]2[C@@H](CO)O1)NCC1CC1", "GFP signal change (wild-type ribosome)": "2.89% (inactive)", "OD600 change": 8.38, "RFP signal change": -2.18},
      {"smiles": "C[C@@H]1CN([C@@H](C)CO)S(=O)(=O)c2ccc(C#Cc3ccc(F)cc3)cc2O[C@@H]1CN(C)CC1CC1", "GFP signal change (wild-type ribosome)": "3.12% (inactive)", "OD600 change": -6.33, "RFP signal change": 12.1},
      {"smiles": "C[C@@H]1CCCCO[C@H](CN(C)C)[C@H](C)CN([C@@H](C)CO)C(=O)c2cc(NS(=O)(=O)c3cn(C)cn3)ccc2O1", "GFP signal change (wild-type ribosome)": "3.31% (inactive)", "OD600 change": 6.19, "RFP signal change": -1.01},
      {"smiles": "O=C1Oc2ccccc2C(=O)/C1=C/c1ccccc1O", "GFP signal change (wild-type ribosome)": "-24% (active)", "OD600 change": -16.1, "RFP signal change": -3.67},
      {"smiles": "CC1(C(=O)Nc2ccc3c(c2)OCCO3)CSCC(=O)N1CCOc1ccccc1", "note": "(stereo unspecified)", "GFP signal change (wild-type ribosome)": "-19.5% (active)", "OD600 change": -13.7, "RFP signal change": 6.62},
      {"smiles": "CCN(CC)CCOCCOc1ccc(Cl)c2ccccc12", "GFP signal change (wild-type ribosome)": "-15.6% (inactive)", "OD600 change": -34.8, "RFP signal change": 10.8},
      {"smiles": "O=C(NCCCN1CCN(c2ccc(F)cc2)CC1)Nc1ccc([N+](=O)[O-])cc1", "GFP signal change (wild-type ribosome)": "-23.1% (active)", "OD600 change": -16.1, "RFP signal change": 9.67},
      {"smiles": "COc1ccccc1NC(=O)N1C[C@@H](O)COC[C@H]2O[C@@H](CC(=O)NCc3ccccc3)CC[C@@H]21", "GFP signal change (wild-type ribosome)": "-2.42% (inactive)", "OD600 change": -2.65, "RFP signal change": 2.34},
      {"smiles": "O=C(Nc1cc(F)ccc1F)N1CC(=O)N2[C@H](CO)[C@@H](c3ccc(-c4cccnc4)cc3)[C@@H]2C1", "GFP signal change (wild-type ribosome)": "-12% (inactive)", "OD600 change": -3.71, "RFP signal change": -3.33},
      {"smiles": "CC(=O)Nc1ccc(C=Cc2ccc([N+](=O)[O-])cc2)cc1", "GFP signal change (wild-type ribosome)": "2.45% (inactive)", "OD600 change": 3.79, "RFP signal change": -1.71},
      {"smiles": "C[C@@H]1CN([C@H](C)CO)S(=O)(=O)c2ccc(C3=CCCC3)cc2O[C@H]1CN(C)Cc1ccccc1F", "GFP signal change (wild-type ribosome)": "-1.53% (inactive)", "OD600 change": 5.49, "RFP signal change": -3.33},
      {"smiles": "CCN(CC)C(=O)C(=O)Nc1cccc(Br)c1", "GFP signal change (wild-type ribosome)": "2.19% (inactive)", "OD600 change": 1.55, "RFP signal change": -1.36},
      {"smiles": "COc1ccc(-c2cnc3c(c2)C(=O)N([C@H](C)CO)C[C@@H](C)[C@H](CN(C)C(=O)Cc2ccncc2)O3)cc1", "GFP signal change (wild-type ribosome)": "-1.52% (inactive)", "OD600 change": 2.2, "RFP signal change": -0.471},
      {"smiles": "COc1ccc(S(=O)(=O)Nc2ccc3c(c2)CC(=O)N([C@@H](C)CO)C[C@H](C)[C@@H](CN(C)Cc2ccc(C(=O)O)cc2)O3)cc1", "GFP signal change (wild-type ribosome)": "-0.025% (inactive)", "OD600 change": -7.85, "RFP signal change": -0.315},
      {"smiles": "Cc1ccc(NNC(=O)c2c(F)cccc2Cl)cc1Cl", "GFP signal change (wild-type ribosome)": "-32.7% (active)", "OD600 change": -2.5, "RFP signal change": -1.17},
      {"smiles": "COC(=O)C[C@@H]1CC[C@@H]2[C@H](COc3ccc(NS(=O)(=O)c4ccccc4F)cc3C(=O)N2C)O1", "GFP signal change (wild-type ribosome)": "-1.08% (inactive)", "OD600 change": 1.69, "RFP signal change": 1.71},
      {"smiles": "COc1ccc(CN2[C@H](CO)[C@@H]3c4ccccc4N(C(=O)C4CC4)C[C@@H]32)cc1", "GFP signal change (wild-type ribosome)": "-9.79% (inactive)", "OD600 change": -9.13, "RFP signal change": -1.21},
      {"smiles": "COc1ccc(C(=O)C2CCCN(Cc3cccn3-c3ccccn3)C2)c(C)c1", "note": "(stereo unspecified)", "GFP signal change (wild-type ribosome)": "-15.2% (inactive)", "OD600 change": -23, "RFP signal change": 0.721},
      {"smiles": "CN(C(=O)CN(CCO)CC(=O)N(C)C(C)(C)Cc1ccccc1)C(C)(C)Cc1ccccc1", "GFP signal change (wild-type ribosome)": "-31.9% (inactive)", "OD600 change": -35.7, "RFP signal change": -7.29},
      {"smiles": "CO[C@H]1CN(C)C(=O)c2ccc(NC(=O)CC(F)(F)F)cc2OC[C@@H](C)N(C(=O)c2ccccc2F)C[C@@H]1C", "GFP signal change (wild-type ribosome)": "3.23% (inactive)", "OD600 change": 1.55, "RFP signal change": 3.46},
      {"smiles": "O=C(C1CCC1)N1CC(=O)N2[C@@H](CO)[C@@H](c3ccc(C#Cc4cccc(F)c4)cc3)[C@@H]2C1", "GFP signal change (wild-type ribosome)": "-59.7% (inactive)", "OD600 change": -79.3, "RFP signal change": -12.2},
      {"smiles": "CN(C)C(=O)C[C@H]1C[C@@H]2c3cc(NC(=O)CC4CC4)ccc3O[C@@H]2[C@@H](CO)O1", "GFP signal change (wild-type ribosome)": "1.34% (inactive)", "OD600 change": 0.566, "RFP signal change": 1.23},
      {"smiles": "NC(=O)c1ccccc1N(Cc1ccccc1)S(=O)(=O)c1ccccc1", "GFP signal change (wild-type ribosome)": "-4.05% (inactive)", "OD600 change": -16.6, "RFP signal change": -0.699},
      {"smiles": "C[C@@H]1CN([C@H](C)CO)C(=O)c2cc(NS(=O)(=O)c3ccccc3)ccc2O[C@H]1CN(C)S(=O)(=O)c1ccc(Cl)cc1", "GFP signal change (wild-type ribosome)": "-8.38% (inactive)", "OD600 change": -11.5, "RFP signal change": 2.44},
      {"smiles": "COc1ccc2c3c(n(C)c2c1)[C@H](CO)N(CC1CCCCC1)CC31CCN(Cc2nccs2)CC1", "GFP signal change (wild-type ribosome)": "5.15% (inactive)", "OD600 change": -34.3, "RFP signal change": 21.2},
      {"smiles": "CCOC(=O)c1c(CC(C)C)csc1/N=C/C1=C(O)CCCC1=O", "GFP signal change (wild-type ribosome)": "-13.2% (inactive)", "OD600 change": -8.82, "RFP signal change": 21.8},
      {"smiles": "CC(=O)Nc1ccc(NC(=O)CSc2nnnn2-c2ccccc2F)cc1", "GFP signal change (wild-type ribosome)": "4.89% (inactive)", "OD600 change": 2.23, "RFP signal change": -0.743},
      {"smiles": "S=C(NCc1cccnc1)Nc1ccc(Cl)cc1Cl", "GFP signal change (wild-type ribosome)": "-27.1% (active)", "OD600 change": -3.2, "RFP signal change": -7.63}
    ]}
  ]
}
